Screens (PubChem)
LmPK inhibitor – inhibitors of Leishmania mexicana pyruvate kinase; Q27686; Potency, µM (titrated, usually from 57.5 µM), inactives show top-dose activity change, negative = inhibition, hits mostly inhibitors; purified LmPK, Kinase-Glo ATP luminescence, 1 h; 290,000 tested, 0.37% active; also: potency is read from the fitted curve at half-maximal effect; % is scaled to controls: 0 for no effect and ±100 for the full control effect
Target sequence (Q27686 whole entry, looked up): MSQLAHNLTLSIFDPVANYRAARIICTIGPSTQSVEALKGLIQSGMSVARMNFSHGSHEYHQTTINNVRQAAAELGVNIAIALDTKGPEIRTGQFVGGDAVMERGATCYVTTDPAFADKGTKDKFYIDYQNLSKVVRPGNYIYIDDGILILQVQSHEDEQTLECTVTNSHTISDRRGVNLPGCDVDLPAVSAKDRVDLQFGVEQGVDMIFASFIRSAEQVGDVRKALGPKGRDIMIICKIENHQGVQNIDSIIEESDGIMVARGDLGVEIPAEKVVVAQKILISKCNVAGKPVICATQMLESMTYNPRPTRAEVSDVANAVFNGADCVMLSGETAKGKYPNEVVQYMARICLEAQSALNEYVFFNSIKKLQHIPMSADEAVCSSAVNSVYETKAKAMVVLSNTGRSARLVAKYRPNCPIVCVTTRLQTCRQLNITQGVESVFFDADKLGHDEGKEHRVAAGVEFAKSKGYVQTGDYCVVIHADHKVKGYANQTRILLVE
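Kinase-Glo luminescence read after 1 h RT reaction of 0.1 nM LmPK with 0.5 mM PEP and 0.1 mM ADP. Activity scaled between uninhibited and enzyme-free controls.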
Tb PYK inh – blocks Trypanosoma brucei pyruvate kinase; Q57TT1; TbPYK enzyme, Kinase-Glo Plus ATP luminescence, 45 min; Potency, µM (titrated, usually from 76.8 µM), inactives show top-dose activity, negative = inhibition, most hits filed as inhibitors; 410,000 tested, 0.12% active; AID 624173; also: potency is read from the fitted curve at half-maximal effect; % is scaled to controls: 0 for no effect and ±100 for the full control effect; nearly all actives have a fitted effect of over 50% in size
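T. brucei PYK with substrate was exposed to pin-transferred compounds across a concentration series, then started with 130 uM ADP (final). After 45 min at room temperature, Kinase-Glo Plus luminescence was read, normalized and curve-fitted.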
Shiga toxin inh – Shiga toxin inhibition; inhibition, % at 38.7 µM; Vero cells, Shiga toxin protein synthesis inhibition reporter; AID 2315; 290,000 tested, 9.2% active; in the data active = inhibition mostly above about 28%, no sharp cut-off; inactive = mostly below about 43%; also: 0% is about no effect
Sm TGR inh – inhibitors of Schistosoma mansoni thioredoxin glutathione reductase | 360,000 tested, 3% active | Potency, µM (doses to about 114 µM), inactives show at the highest dose activity change, negative = inhibition, hits mostly inhibitors | AID 485364 | purified TGR, DTNB reduction, TNB absorbance 405 nm; also: potency is read from the fitted curve at half-maximal effect; % is scaled to controls: 0 for no effect and ±100 for the full control effect; nearly all actives have a fitted effect of over 60% in size
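Kinetic colorimetric format: TGR-catalysed, NADPH-driven DTNB reduction monitored via TNB absorbance. Enzyme dispensed at 20 nM; compound exposure 15 min at room temperature before reaction start.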
FBPA Giardia inh – blocks Giardia fructose-bisphosphate aldolase activity. Potency, µM (doses to about 59.6 µM), inactives show top-dose activity, negative = inhibition, hits mostly inhibitors. purified Giardia FBPA. A8B2U2. 290,000 tested, 0.71% active; also: potency is read from the fitted curve at half-maximal effect; % is scaled to controls: 0 for no effect and ±100 for the full control effect; nearly all actives have a fitted effect of over 55% in size
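Giardia FBPA (40 nM reagent) was preincubated 10 min at RT with compound (up to 57.5 uM final), then substrate plus GAPDH/TPI/NAD/arsenate coupling system with diaphorase/resazurin was added; resorufin fluorescence (525/598 nm) was read after 20 min.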
Cycloheximide cs – counter-screen hit for Shiga toxin inhibitors, cycloheximide | cell reporter, cycloheximide protein synthesis inhibition counterscreen | max response, % | 300,000 tested, 12% active; in the data active = max response mostly above about 13%, no sharp cut-off; inactive = mostly below about 14%; also: read at 38.3 µM for the half of the compounds with a filed dose; 0% is about no effect
An asterisk follows results filed as active; [ ] = dose if it differs, or a comment. Many of the other results were omitted from the sample, so hits are more common in it than they were. Unless noted, calls follow the shape of the dose curve; as a rule, active = well fitted curve in the direction sought with a large enough effect; inconclusive = small, poorly fitted or top-dose-only effect, or another doubt; inactive = no such curve, though single readings can be large; an effect the other way counts as inactive or inconclusive.

How did COC(=O)C(C(=O)OC)C1C=CCN(C(C)=O)C1 (stereo unspecified) do in these assays?
Tb PYK inh: 3.3%

Results for CCC(O)(CC)C(=O)N=Nc1c(O)[nH]c2ccccc12 ?
LmPK inhibitor: 0.5%; Tb PYK inh: 3.5%; Shiga toxin inh: -17.2; Sm TGR inh: 7.3%; FBPA Giardia inh: 0.1%; Cycloheximide cs: 3.3

Results for Clc1ccc(C2=Nn3c(nnc3-c3cccs3)SC2)cc1 ?
LmPK inhibitor: -4.0%; Tb PYK inh: -20.9%; Shiga toxin inh: 27.3; Sm TGR inh: 79.4µM*; FBPA Giardia inh: 0.4%; Cycloheximide cs: -1.1

How did CC(=O)N1N=C(c2ccc(Cl)cc2)OC1c1ccc(C(C)C)cc1 (stereo unspecified) do in these assays?
LmPK inhibitor: -0.5%; Tb PYK inh: 5.4%; Shiga toxin inh: 109.9*; Sm TGR inh: -4.7%; FBPA Giardia inh: -0.1%; Cycloheximide cs: 30.4*

Results for Cc1ccccc1NC(=O)c1ccc2c(c1)CCN2S(C)(=O)=O ?
LmPK inhibitor: 3.8%; Tb PYK inh: -1.9%; Shiga toxin inh: 13.2; Sm TGR inh: -6.4%; FBPA Giardia inh: 10.3%; Cycloheximide cs: 2.2

What do the screens show for `COc1ccc(NC(=O)Cn2c(=O)n(CCCC(=O)NCc3ccccc3OC)c(=O)c3ccccc32)cc1Cl`?
Tb PYK inh: 0.9%; Sm TGR inh: 9.0%

What do the screens show for `Cc1nc(SCc2ccc(OCCC(C)C)cc2)n[nH]1`?
LmPK inhibitor: 0.6%; Tb PYK inh: 0.0%; Shiga toxin inh: 154.3*; Sm TGR inh: -0.1%; FBPA Giardia inh: -7.4%; Cycloheximide cs: 48.7*

What do the screens show for `CC1(C)Cc2c(c(N3CCCC3)nc3sc(C(=O)Nc4ccccc4)c(N)c23)CO1`?
LmPK inhibitor: -4.2%; Tb PYK inh: -14.7%; Shiga toxin inh: 79.7*; Sm TGR inh: 3.5%; Cycloheximide cs: 40.6*

How did O=S(=O)(NC1CCCC1)c1cccc(-c2nnc(-c3ccccc3)o2)c1 do in these assays?
LmPK inhibitor: 7.5%; Tb PYK inh: -7.2%; Shiga toxin inh: 7.4; Sm TGR inh: -0.2%; FBPA Giardia inh: 0.5%; Cycloheximide cs: 30.5*

How did Cc1cccc(NC(=O)CN2C(=O)N/C(=C/c3ccc(C)o3)C2=O)c1 do in these assays?
LmPK inhibitor: 10.6%; Tb PYK inh: inconclusive; Shiga toxin inh: 11.7; Sm TGR inh: 50.1µM*; FBPA Giardia inh: -24.1%; Cycloheximide cs: -1.6

Results for CCCCCCOc1ccc(/C(N)=N/O)cc1 ?
LmPK inhibitor: 0.1%; Tb PYK inh: -0.7%; Shiga toxin inh: 61.4*; Sm TGR inh: 5.8%; FBPA Giardia inh: -12.9%; Cycloheximide cs: 44.1*

Results for CC(=O)N1c2ccc(S(=O)(=O)N(C)C3CCCCC3)cc2CC1C (stereo unspecified) ?
LmPK inhibitor: 5.5%; Tb PYK inh: -2.3%; Shiga toxin inh: 2.1; Sm TGR inh: 4.0%; Cycloheximide cs: 10.9

How did COc1ccc(C2C3C=CCCC3(C)C(=O)N2Cc2ccccc2)cc1Cl (stereo unspecified) do in these assays?
Shiga toxin inh: -4.3; FBPA Giardia inh: 5.6%; Cycloheximide cs: -0.3

What do the screens show for `C(=N\N1CCN(Cc2ccccc2)CC1)/c1ccccc1`?
LmPK inhibitor: -2.0%; Tb PYK inh: 4.1%; Shiga toxin inh: 68.6*; Sm TGR inh: 5.1%; FBPA Giardia inh: 3.9%; Cycloheximide cs: 38.6*

Results for COc1ccc(CNC(=O)CCc2c(C)c3cc4c(C)coc4c(C)c3oc2=O)cc1OC ?
Tb PYK inh: 2.9%; Sm TGR inh: -2.1%

How did N#CC1(NC(=O)CSc2n[nH]c(-c3ccccc3)n2)CCCCC1 do in these assays?
Tb PYK inh: -12.7%; Sm TGR inh: 0.6%

How did COC(=O)Cc1csc(Nc2ccccc2)n1 do in these assays?
LmPK inhibitor: -2.3%; Tb PYK inh: 0.6%; Shiga toxin inh: 96.7*; Sm TGR inh: 5.9%; FBPA Giardia inh: -0.2%; Cycloheximide cs: 31.2*

What do the screens show for `Cn1c(SCc2ccccc2F)nc2c([nH]c3ccccc32)c1=O`?
Tb PYK inh: 4.1%; Sm TGR inh: 7.5%
